Screens from PubChem BioAssay.
The list is not random: actives were taken first. Their share in the collection is about 0.78%.
RECQ1 inh = blocks DNA unwinding by human RECQ1; P46063; RECQ1 DNA unwinding, red fluorescence kinetic read; 0.54% of 240,000 active; Potency, µM (titrated, usually from 57.3 µM), most hits filed as inhibitors; also: nearly all actives have a fitted effect of over 30% in size
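RECQ1T1 50 nM; forked duplex (20 bp + 30-nt ss tails) 200 nM, ATP 2 mM final; pH 8.0, 2 mM MgCl2, 2.5 ug/ml poly(dI-dC); 15 min compound preincubation; discontinuous kinetic read over 2 h at RT.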
BLM inh = inhibitors of human Bloom syndrome helicase BLM; P54132; recombinant BLM DNA unwinding, fluorescence dequenching; 0.2% of 350,000 active; AID 2528; Potency, µM (highest dose often 56.1 µM), most hits filed as inhibitors; also: nearly all actives have a fitted effect of over 35% in size
APE1 inh = APE1 (human) endonuclease inhibition | P27695 | recombinant APE1, TAMRA/BHQ-2 abasic DNA cleavage fluorescence | Potency, µM (highest dose often 65.8 µM), hits mostly inhibitors | 0.35% of 350,000 active | AID 2517; also: nearly all actives have a fitted effect of over 55% in size
Target sequence (P27695 whole entry, looked up): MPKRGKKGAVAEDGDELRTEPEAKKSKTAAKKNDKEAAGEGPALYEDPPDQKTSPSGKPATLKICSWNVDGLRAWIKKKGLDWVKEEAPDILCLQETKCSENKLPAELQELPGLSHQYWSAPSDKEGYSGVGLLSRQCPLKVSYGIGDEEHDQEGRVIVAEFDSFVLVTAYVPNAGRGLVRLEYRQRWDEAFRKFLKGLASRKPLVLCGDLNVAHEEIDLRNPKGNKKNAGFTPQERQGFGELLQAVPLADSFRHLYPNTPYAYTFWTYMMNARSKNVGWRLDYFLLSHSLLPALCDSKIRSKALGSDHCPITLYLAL
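Incision of a quenched TAMRA/BHQ-2 THF abasic-site duplex (50 nM) by 0.75 nM APE1, after 15 min compound preincubation, measured as fluorescence increase over three 60 s reads. Values normalized to buffer, DMSO and NSC13755 control wells.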
L3MBTL1 inh-1 = blocks human L3MBTL1 | 0.66% of 230,000 active | Potency, µM (series often up to 57.1 µM), most hits filed as inhibitors | AlphaScreen L3MBTL1–H3K9me1 peptide binding | AID 485360 | Q9Y468; also: nearly all actives have a fitted effect of over 60% in size
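Read-out is AlphaScreen signal from streptavidin donor and nickel chelate acceptor beads (10 ug/mL final each) bridging L3MBTL1 (50 nM) and biotinylated K9-monomethylated H3(1-15) peptide (75 nM), after 30 min compound exposure at room temperature.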
L3MBTL1 inh-2 = blocks human L3MBTL1 methyl-lysine binding | AID 540279 | L3MBTL1 methyl-lysine binding inhibition, biochemical qHTS | Potency, µM, most hits filed as inhibitors | 91% of 500 active | shares compounds with L3MBTL1 inh-1; also: nearly all actives have a fitted effect of over 70% in size
AlphaScreen ctr2 = interferes with AlphaScreen signal in L3MBTL1 counterscreen; shares compounds with L3MBTL1 inh-1; AlphaScreen counterscreen, signal inhibition; Potency, µM (highest dose often 57.1 µM), most hits filed as inhibitors; 500 tested, under 10 active
Numbers stand for hits; [ ] = remark or other dose. Calls follow the shape of the dose curve; as a rule, active = well fitted curve in the direction sought with a large enough effect; inconclusive = small, poorly fitted or top-dose-only effect, or another doubt; inactive = no such curve, though single readings can be large; an effect the other way counts as inactive or inconclusive.

`Cc1ccc(S(=O)(=O)N2CCCC(C(=O)Nc3cccnc3)C2)cc1` (configuration not stated) gave RECQ1 inh inactive, BLM inh inactive and APE1 inh inactive.
For O=C(Nc1cc(Cl)ccc1Cl)c1noc2c1CCCC2 the results were RECQ1 inh inactive, BLM inh inactive and APE1 inh inactive.
Screening CCOC(=O)CN1C(=O)N[C@@H](c2ccc(Br)cc2)C(C(=O)OC)=C1C returned RECQ1 inh inactive[11.5 µM], BLM inh inactive[12.4 µM] and APE1 inh inconclusive.
Screening COc1ccc(NC(=O)CSc2nnc(-c3ccco3)c(-c3ccco3)n2)cc1OC returned BLM inh inactive and APE1 inh inactive.
Screening CCOC(=O)c1ccccc1NC(=O)CN1CCCN(Cc2cccc(Cl)c2)S1(=O)=O returned BLM inh inactive.
`c1csc(-c2nn3c(-c4ccncc4)nnc3s2)c1` gave RECQ1 inh inactive, BLM inh inactive, APE1 inh inactive and L3MBTL1 inh-1 inactive.
CC(CCc1ccccc1)NC(=O)Cn1c(=O)nc(-c2ccccc2)c2cc(Cl)ccc21 (configuration not stated) was read as BLM inh inactive.
`CCOC(=O)CSc1nc(-c2ccccn2)ncc1OC` gave RECQ1 inh inactive, BLM inh inactive, APE1 inh inactive, L3MBTL1 inh-1 22.4µM, L3MBTL1 inh-2 26.7 and AlphaScreen ctr2 inactive.
`O=C(Nc1ccc(F)cc1F)c1noc2c1CCC2` gave RECQ1 inh inactive, BLM inh inactive, APE1 inh inconclusive, L3MBTL1 inh-1 31.6µM, L3MBTL1 inh-2 6.7 and AlphaScreen ctr2 inactive.
O=C(CCS(=O)(=O)c1ccc(Br)cc1)Nc1ccc(F)cc1F was read as BLM inh inactive.
`Cc1cccc(NC(=O)c2cnn3c2NC(=C2CC2)C=C3C(F)F)n1` gave APE1 inh inactive.
O=C(CSc1nnnn1Cc1ccccc1)c1ccccc1F was read as RECQ1 inh inactive, BLM inh inactive, APE1 inh inconclusive and L3MBTL1 inh-1 inactive.
Screening S=C1SCN(Cc2ccccn2)CN1Cc1ccco1 returned RECQ1 inh inactive, BLM inh inactive, APE1 inh inactive, L3MBTL1 inh-1 28.2µM, L3MBTL1 inh-2 26.7 and AlphaScreen ctr2 inactive.
Screening Cc1ccc(C(=O)OCC(=O)c2ccc(CC(=O)N3CCOCC3)s2)c(C)c1 returned APE1 inh inconclusive, L3MBTL1 inh-1 20µM, L3MBTL1 inh-2 2.99 and AlphaScreen ctr2 inactive.
O=C(O)c1ccc2c3c(cccc13)C(=O)N(c1ccccc1)C2=O was read as RECQ1 inh inconclusive, BLM inh inactive, APE1 inh inconclusive, L3MBTL1 inh-1 12.6µM, L3MBTL1 inh-2 2.67 and AlphaScreen ctr2 inactive.
Screening Cc1cc(C(=O)COc2ccccc2C(N)=O)c(C)n1C returned RECQ1 inh inactive, BLM inh inactive, APE1 inh inactive and L3MBTL1 inh-1 inactive.
Screening C[C@@H]1CC[C@@]2(OC1)O[C@H]1C[C@H]3[C@@H]4CC[C@H]5C[C@@H](O)CC[C@]5(C)[C@H]4CC(=O)[C@]3(C)[C@H]1[C@@H]2C returned APE1 inh inactive.
`COc1ccc(Br)cc1CNC(=O)c1ccc(-n2c(C)cc3c2CCC(C)C3)cc1` (configuration not stated) gave BLM inh inactive.
Cc1cccn2c(=O)cc(COc3cccc(NC(=O)c4ccccc4F)c3)nc12 was read as BLM inh inactive.
`CCOC(=O)N1CC(C)N(/[N+]([O-])=N/Oc2ccc([N+](=O)[O-])cc2[N+](=O)[O-])CC1C` (configuration not stated) gave RECQ1 inh inactive, BLM inh inactive and APE1 inh inactive.
COc1cnc(-c2ccccn2)nc1Oc1ccccc1 was read as RECQ1 inh inactive, BLM inh inactive, APE1 inh inactive, L3MBTL1 inh-1 31.6µM, L3MBTL1 inh-2 21.2 and AlphaScreen ctr2 inactive.
Screening O=C(O)c1cc(C(=O)O)cc(-c2ccc(/C=c3/sc4nc5ccccc5n4c3=O)o2)c1 returned RECQ1 inh inconclusive, BLM inh inactive, APE1 inh 28.2µM, L3MBTL1 inh-1 1.78µM, L3MBTL1 inh-2 3.36 and AlphaScreen ctr2 inactive.
For COc1ccc(CNC(=O)c2cnc(C)cn2)cc1 the results were RECQ1 inh inactive, BLM inh inactive, APE1 inh inactive, L3MBTL1 inh-1 22.4µM, L3MBTL1 inh-2 16.8 and AlphaScreen ctr2 inactive.
CC(C)=CCC/C(C)=C/CC/C(C)=C/CC/C(C)=C/C(=O)O was read as RECQ1 inh inactive, BLM inh inactive and APE1 inh inactive.
For CCCCC(C(=O)O)C(C)CC(=O)NNC(=O)c1ccco1 (configuration not stated) the results were RECQ1 inh inactive, BLM inh inactive, APE1 inh inactive and L3MBTL1 inh-1 inactive.
N#Cc1c(-c2ccc3ccccc3c2)no[n+]1[O-] was read as APE1 inh inactive.
Cc1ccc(N=C2NC(=O)/C(=C\c3ccco3)S2)cc1 was read as RECQ1 inh inactive, BLM inh inactive, APE1 inh inconclusive, L3MBTL1 inh-1 20µM, L3MBTL1 inh-2 26.7 and AlphaScreen ctr2 inactive.
Screening CCn1c2ccccc2c2cc(N=C3SC(CC(=O)Nc4ccccc4OC)C(=O)N3CCOC)ccc21 (configuration not stated) returned RECQ1 inh inactive, BLM inh inactive, APE1 inh inactive, L3MBTL1 inh-1 28.2µM, L3MBTL1 inh-2 7.52 and AlphaScreen ctr2 inconclusive.
CC(=O)Nc1ccc2nc3c(=O)n(C)c(=O)n(C)c3nc2c1 was read as RECQ1 inh inactive, BLM inh inactive, APE1 inh inactive, L3MBTL1 inh-1 25.1µM, L3MBTL1 inh-2 23.8 and AlphaScreen ctr2 inactive.
For O=C1NC(=Nc2ccc(Cl)cc2)/C(=C/c2ccco2)S1 the results were RECQ1 inh inactive, BLM inh 11.2µM, APE1 inh inconclusive, L3MBTL1 inh-1 25.1µM, L3MBTL1 inh-2 8.44 and AlphaScreen ctr2 inactive.
O=C(NC1CC1)C1CCN(S(=O)(=O)c2cc([N+](=O)[O-])ccc2Cl)CC1 was read as APE1 inh inconclusive, L3MBTL1 inh-1 7.94µM, L3MBTL1 inh-2 2.99 and AlphaScreen ctr2 inactive.
For COc1ccc(N(C)C(=O)c2cn(C3CCCCC3)c(=O)c3c2c2ccccc2n3C)cc1 the results were BLM inh inactive.
Screening N=C1/C(=C\c2ccc(-c3cccc(Cl)c3)o2)C(=O)N=C2SC=C(c3ccccc3)N12 returned RECQ1 inh inactive, BLM inh inconclusive, APE1 inh inactive, L3MBTL1 inh-1 35.5µM, L3MBTL1 inh-2 26.7 and AlphaScreen ctr2 inconclusive.
For O=C(O)c1ccc2c3n(nc2c1)-c1ccc(Cl)cc1CO3 the results were BLM inh inactive, APE1 inh inactive, L3MBTL1 inh-1 5.01µM, L3MBTL1 inh-2 21.2 and AlphaScreen ctr2 inactive.
Screening O=C(Nc1cccc(C(=O)N2CCOCC2)c1)c1ncn[nH]1 returned RECQ1 inh inactive, BLM inh inactive, APE1 inh inactive, L3MBTL1 inh-1 28.2µM, L3MBTL1 inh-2 21.2 and AlphaScreen ctr2 inconclusive.
